# Pf Dd2 inh – Plasmodium falciparum Dd2 growth inhibition; P. falciparum Dd2 growth, SYBR Green, 72 h; Potency, µM (top dose mostly 28.9 µM), inactives show at the highest dose activity, negative = inhibition, hits mostly inhibitors; 120,000 tested, 4.3% active; active means well fitted inhibition curve with a large enough effect;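 further: plate controls were DMSO vehicle for no effect and reference drug for full effect; nearly all actives have a fitted effect of over 65% in size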
#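 Infected erythrocytes (Dd2, 0.3% parasitemia, 2.5% hematocrit final) are added to compound in RPMI-1640/Albumax II medium, grown 72 h at 37C in low oxygen, then lysed with saponin/Triton-X containing SYBR Green and read by fluorescence.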
# Numbers without * were called inactive; i = inactive; [ ] = another dose, or the depositor's remark. Many of the other results were omitted from the sample, so hits are more common in it than they were. Potency means the concentration at half of the fitted maximal effect.
SMILES,Pf Dd2 inh
COc1ncccc1-c1nc(-c2c(C)noc2C)cc2c1cc(C)n2C,i
O=C(Cn1c2c(c(=O)n1Cc1ccccc1)CCN(Cc1ccccc1)C2)NCc1cccc(F)c1,9.6%
CCc1noc(-c2cn(C3CCN(C(=O)c4cc(Cl)ccc4F)C3)nn2)n1 (configuration not stated),i
Cc1noc(C)c1NC(=O)N[C@@H]1C[C@H](Cn2cc(-c3cccnc3)nn2)[C@@H](O)[C@H]1O,0.7%
CCOc1ccc(NC(=O)CSc2nc(-c3cccc(Cl)c3)nc3c2Cc2c(CO)cnc(C)c2O3)cc1,6.6%
O=S(=O)(c1ccccc1C(F)(F)F)N1CCC2(CCCNC2)C1 (configuration not stated),7.94µM*
CCNCc1ccc(-c2ccc(F)cc2)o1,i
CCN(CC)CCCNC(=O)Cn1c(-c2cccs2)cc2cc(Cl)ccc21,11.2µM*
Cc1nc(CN2C(=O)OC3(CCN(C(=O)Cc4ccc(O)cc4)CC3)C2(C)c2ccccc2)cs1 (configuration not stated),i
COCC(=O)N1CCc2cn(C)c3cccc(c23)C1,-7.7%
COc1cccc(N2C(=O)NC(=NC3CCCC3)C23CCN(Cc2cccn2C)C3)c1 (configuration not stated),10µM*
CN(C(=O)Nc1ccccc1)C1CCCc2ccccc21 (configuration not stated),15.8µM*
CC1CCN(C(=O)CSc2c3c(nc4cc(Cl)ccc24)CCCC3)CC1,-23.8%
CC1CCC2(CC1)NC(=O)N(CC(=O)NCc1ccccc1Cl)C2=O (configuration not stated),-17.2%
COc1ccccc1CC(=O)N1CCC[C@H]1c1nc(-c2ccccc2)no1,i
CNC(=O)CCn1ncc2cc(OC3CCc4cccc(-c5ccc(F)cc5)c43)ccc21 (configuration not stated),14.1µM*
Cc1nc([C@@H]2CN(C(=O)CCc3c[nH]c4ccccc34)C[C@H]2C(N)=O)n[nH]1,4.7%
COC1CN(c2cccc(F)c2)C12CCN(C(=O)C1CCC1)CC2 (configuration not stated),i
Cc1ncsc1CN1C[C@@H]2C(=O)N(CCCN3CCCC3=O)C(=O)[C@@H]2C1,-3.3%
COc1cccc(Nc2csc(CN3CCCC(C)(NC(C)=O)C3)c2)c1 (configuration not stated),7.94µM*
COCc1ncc(C)n1C1CCCN(C(=O)c2ccc(C)s2)C1 (configuration not stated),6.6%
O=C(c1ccccn1)N1CCC2(CCCN(Cc3ccc(F)cc3)C2=O)C1 (configuration not stated),-10.6%
Cc1cc(C)cc(S(=O)(=O)c2cn(C)c3cc(N4CCCC4)c(F)cc3c2=O)c1,i
CC(C)(C)CC(=O)N1CCC(N2C(=O)CCC2C(=O)NCc2cccnc2)CC1 (configuration not stated),12.8%
Cc1ncc2c(n1)C[C@@H]1CC[C@H]2N1C(=O)Nc1ccccc1F,-8.7%
SMILES,Pf Dd2 inh
COc1ccccc1N1CCN(C(=O)C[C@@H]2O[C@H](CNC(=O)c3ccco3)[C@@H](O)[C@H]2O)CC1,4.3%
CCOc1ccccc1C(=O)Nc1ccc(S(=O)(=O)Nc2nc(C)cc(C)n2)cc1,-4.0%
CCc1cc(=O)n(CC(=O)Nc2ccc(C)c(F)c2)c(N2CCOCC2)n1,i
CN1CCC(NC[C@H]2O[C@H](Cc3cc(-c4cccc(O)c4)on3)CC[C@@H]2O)CC1,3.8%[44.1 µM]
COc1ccccc1C(=O)N1CCCC(c2nn(C)c(=O)n2C(C)C)C1 (configuration not stated),-24.9%
COc1cc(NC(=O)N2CCC(OC3CCN(S(C)(=O)=O)CC3)CC2)cc(OC)c1,-0.1%
CNC(=O)[C@@H]1C[C@@H](NC(=O)c2cccs2)CN1C(=O)Cc1cnccn1,19.4%
COCC(=O)Nc1ccc(-c2noc([C@@H]3CCCN3Cc3cccnc3)n2)cn1,8.91µM*
CCN(CC)CCCNC(=O)c1ccc2c(c1)N(Cc1c(F)cccc1Cl)C(=O)c1ccccc1S2,0.447µM*
COc1ccc(C(=O)N2CCC(c3nc4ccccc4s3)CC2)cc1Cl,94.0%
Cc1cc(C)n2ncc(C(=O)N3CCC(=O)N(CC4CC4)C(C(C)C)C3)c2n1 (configuration not stated),-7.4%
CN(Cc1cccnc1)c1ccc2ncc(Nc3ccc(F)cc3)n2n1,-18.2%[44.1 µM]
Cc1nc(NCCc2ccn[nH]2)cc(C2CC(O)C2)n1 (configuration not stated),-1.6%
O=C(Nc1ccc(F)cc1)c1ccc2c(c1)OCCN(CCC(F)(F)F)C2,i
COc1ccc(-c2[nH]ncc2CN2CC[C@H]3CC[C@@H](C2)N3)cc1,-9.8%
Cc1cc(C)cc(NC(=O)Cn2c(-c3cccc(Cl)c3)nc(C)c(CCO)c2=O)c1,10µM*
CC(=O)Nc1ccc(C)cc1S(=O)(=O)NCCn1c(C)cnc1C1CCC1,-11.2%
COc1ccc(C(=O)N2CCC3(CC2)NC(=O)N(c2cccc(F)c2)N3)cc1,11.2µM*
COC1C(=O)N(C2CCN(Cc3ccc(F)cc3F)CC2)C12CCOCC2 (configuration not stated),-7.7%
CC(C)CCN1CCn2c(nnc2C2CCCNC2)C1 (configuration not stated),-7.7%[44.1 µM]
CCCNC(=O)Cc1ccc(N(Cc2ccc(F)cc2)C(=O)c2ccco2)cc1,i
COC(=O)CC1Oc2ccccc2-n2cc(-c3ccc(Cl)cc3)nc21 (configuration not stated),3.55µM*
Cc1ccc(-c2nc(C(=O)NCc3ccc4c(c3)OCO4)no2)cc1,i
Cc1nc(-c2cccs2)cc([C@H]2CN3CC[C@H]2C[C@@H]3CNS(C)(=O)=O)n1,i
CCOC(=O)c1ccc(OCC2c3cc(OC)c(OC)cc3CCN2C(=O)Cc2ccc(OC)c(OC)c2)cc1 (configuration not stated),8.91µM*
SMILES,Pf Dd2 inh
COCCOc1ccc2c(n1)CCN(C(=O)c1ccccc1OC)C2,-12.4%
CCC(=O)N1CCN(c2nc3c(s2)CC(C(=O)NCc2ccc(F)cc2)CC3)CC1 (configuration not stated),-29.3%
O=C(N[C@@H]1CN(Cc2ccccc2)C[C@H]1CO)c1ccnnc1,8.6%
Cc1ccc(-c2cc(C(=O)N3CCC(c4cc(CC(=O)O)[nH]n4)CC3)n[nH]2)o1,-5.4%
Cc1cc(=O)n(CC(=O)Nc2ccc(C)c(C)c2)c(N(C)Cc2ccccc2)n1,i
COCCNC(=O)c1ccc(OC2CCN(S(C)(=O)=O)CC2)c(Cl)c1,-2.3%
Cc1ccsc1C(=O)N1CCC(O)(c2ccccc2)[C@H](N(C)C)C1 (some centres not stated),i[5.79 µM]
COc1ccc(NC(=O)Cn2c(=O)n(Cc3nc(C)no3)c(=O)c3cc4c(cc32)OCO4)cc1OC,-7.8%
Cc1ccc(NC(=O)O[C@@H]2CC[C@]3(C)C(CC[C@@H](O)[C@H]3CC(=O)NCc3ccccc3)[C@]2(C)CO)cc1 (some centres not stated),-25.6%
Cc1cnc(C2CC2)n1C1CCCN(C(=O)NC(C)C)C1 (configuration not stated),-21.2%
CCCCN(C)C(=O)c1csc(N2CCN(c3ccccc3)CC2)n1,11.2µM*
CCC(=O)N1Cc2ccccc2CC2(CCCN2Cc2ccc(OC)cc2)C1 (configuration not stated),-6.4%
CN(C)C[C@@H]1CN(Cc2ccccc2)C[C@H]1NC(=O)c1cnco1,i
COc1cccc(CC(=O)N2CCCN(S(C)(=O)=O)C(c3ccccc3)CC(=O)NCC2)c1 (configuration not stated),-11.4%
CCc1ccc2c(c1)NC(c1ccc(F)cc1)=NC(c1ccncc1)=N2,-13.2%
CN(Cc1cccc(C(F)(F)F)c1)C(=O)Nc1ccc(Cl)cc1,-11.2%

# Bioassay records (PubChem)
